This note sets out measurements from PubChem BioAssay (NCI).

Holding throughout (assay): NCI-60 one-dose screen, 48 h (100 = growth as untreated, 0 = no growth, -100 = all killed)
What all share (details): 10 µM unless noted

Test [1] has as its system T-47D breast.
In test [2] the test system is BT-549 breast.
The subject of test [3] is SW-620 colon.
Test [4] concerns MCF7 breast.
For test [5], the system named is HCT-116 colon.
Test [6] relates to HCC-2998 colon.
Test [7] has as its system KM12 colon.
Test [8] relates to MDA-MB-435 melanoma.

Each structure is given as a SMILES string. Compounds without any hit were thinned out: in the full panel of roughly 83,000, 20% have a hit.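 Cell lines were cultured in 96-well plates, exposed to a single compound concentration, and assessed for percent growth 48 hours later.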 Values without a mark were called inactive. Calls of active or inactive are those of the source. How the source made its calls: active means growth percent below 10; inactive means the rest.

For `CCCc1n(Cc2ccc3ccccc3c2)c2ccccc2[n+]1Cc1ccc2ccccc2c1`, the growth was -9.39% (active) in test [1]; -76.6% (active) in test [2]; -74.2% (active) in test [3]; -64.4% (active) in test [4]; -91.2% (active) in test [5]; -57.2% (active) in test [6]. The growth in test [7] was -75% (active).

Turning to `C/C(=C\C(=N\N=C(N)N)c1ccc(Cl)cc1)c1ccc(Cl)cc1`, the growth in test [1] is -79.6% (active); in test [2], -84.1% (active); in test [3] it was -72.7% (active); in test [4], -78.4% (active); in test [5], -85.9% (active); in test [6], -87.3% (active). Further, the growth in test [7] is -88.2% (active).

Turning to `CC(=O)[C@@]1(O)[C@H](C)C[C@H]2[C@@H]3C=C(C)C4=Cc5c(cnn5-c5ccccc5)C[C@]4(C)[C@H]3[C@@H](O)C[C@@]21C`, the growth in test [1] was 44.4%; in test [8], 37.7%; in test [3] it was -59.9% (active); in test [4], 15.5%; in test [5], 14.4%; in test [6] it was 19.8%. Also, in test [7], the growth is -45% (active).

In the case of `COC(=O)c1cc2oc(/C=N/NC(=O)c3cc4oc(-c5cccc(C(F)(F)F)c5)cc4[nH]3)cc2n1Cc1ccccc1`, the growth in test [1] was 94.4%; in test [8], 99.6%; in test [3], 106%; in test [4], 88.8%; in test [5] it was 67.6%; in test [6], 90.5%. Besides, in test [7], the growth is 88.3%.

Consider `CC1=NC(c2ccc(Cl)cc2)C2=C(N1)/C(=C/c1ccc(Cl)cc1)CCC2` (centres undefined), for which the growth in test [1] was 82.5%; in test [2], 66%; in test [3], 82.1%; in test [4], 31.3%; in test [5] it was -39.9% (active); in test [6] it was 41.5%. In test [7], the growth is 38%.

Turning to `Cc1[nH]n(C(=O)c2ccncc2)c(=O)c1N=Nc1ccc(O)c(C(=O)O)c1`, the growth in test [1] is 132%; in test [8] it was 126%; in test [3], 105%; in test [4], 109%; in test [5], 75.3%; in test [6] it was 117%. The growth in test [7] was 104%.

Turning to `CCOC(=O)NNc1cccc(Cl)c1`, the growth is 119% in test [1]; 107% in test [8]; 102% in test [3]; 105% in test [4]; 111% in test [5]; 99.9% in test [6]. Further, the growth in test [7] was 116%.

In the case of `C=CCn1c(SCC(=O)Nc2ccc(C(=O)/C=C/c3ccccc3)cc2)nnc1-c1ccc(OC)c(OC)c1`, the growth in test [1] is 50.6%; in test [2], 59.5%; in test [3], 100%; in test [4], 16.5%; in test [5], -91.7% (active); in test [6], 85.3%. The growth in test [7] is 57.3%.

Take `NS(=O)(=O)c1ccc(N2N=C(c3ccc(Br)cc3)CC2c2cn(-c3ccccc3)nc2-c2ccc(Cl)cc2)cc1` (centres undefined): the growth in test [1] was 69.2%; in test [8], 79.6%; in test [3], 96.1%; in test [4] it was 53.1%; in test [5] it was 63%; in test [6], 77.8%. Further, the growth in test [7] was 74.9%.

With `CCCOC(=O)C1c2cc3c(cc2CC(C)C1C(=O)OCCC)OCO3` (centres undefined), the growth was 86.2% in test [1]; 104% in test [8]; 101% in test [3]; 100% in test [4]; 60.1% in test [5]; 98.6% in test [6]. In addition, in test [7], the growth was 108%.

With `Cc1nc([C@H]2CC[C@H]3[C@@H]4CCC5=CC(=O)CC[C@]5(C)[C@H]4CC[C@]23C)cs1`, the growth in test [1] was 42%; in test [8], 66.8%; in test [3] it was 73.3%; in test [4], 55.2%; in test [5], 28.3%; in test [6], 61.1%. Moreover, in test [7], the growth was 65.9%.

For `COc1ccc(/C(=C\c2cc(OC)c(OC)c(OC)c2)C(=O)Nc2nc3ccc(Cl)cc3s2)cc1`, the growth was 86.7% in test [1]; 98.3% in test [2]; 105% in test [3]; 98.9% in test [4]; 86.8% in test [5]; 104% in test [6]. In test [7], the growth is 94.2%.

Turning to `Clc1ccc(Nc2ncnc3c2sc2ncccc23)c(Cl)c1`, the growth in test [1] is 36.7%; in test [2], 44.6%; in test [3], 47.9%; in test [4], 18.4%; in test [5], 27.6%; in test [6], 59.6%. The growth in test [7] is 50.8%.

Turning to `C[C@@H]1C[C@H](N)C[C@H](c2ccncc2NC(=O)c2ccc(F)c(-c3c(F)cccc3F)n2)C1`, the growth in test [1] is 4.14% (active); in test [2] it was 51.2%; in test [3], 45.5%; in test [4] it was 40.2%; in test [5], 48.1%; in test [7], 48.3%.

Regarding `COc1cc(/C=C/c2ccc3c(Br)cc(Br)c(O)c3n2)ccc1O`, the growth is 4.66% (active) in test [1]; 32% in test [8]; 18.3% in test [3]; 10.2% in test [4]; 1.68% (active) in test [5]; 35% in test [6]. In test [7], the growth is 20.8%.

Take `COc1cc(C2CC(c3cccc(Nc4ccnc5cc(Cl)ccc45)c3)=NN2c2ccc(Cl)cc2)cc(OC)c1OC` (centres undefined): the growth in test [1] is 30.8%; in test [2] it was 81.7%; in test [3] it was 37.3%; in test [4], 54.8%; in test [5], 53%; in test [6] it was 87.3%. For the same molecule, in test [7], the growth was 33.9%.

As to `CC(C)(C)CC(C)(C)NCc1cc(C(C)(C)C)cc(CNC(C)(C)CC(C)(C)C)c1O`, the growth in test [1] was 14.5%; in test [8], 81.5%; in test [3] it was 75.3%; in test [4] it was 31.6%; in test [5], 26.1%; in test [6] it was 31.1%. The growth in test [7] was 75%.

With `O=[N+]([O-])c1cc(F)c2cccnc2c1O`, the growth is 99.5% in test [1]; 102% in test [8]; 87.4% in test [3]; 94.7% in test [4]; 95.8% in test [5]; 96.2% in test [6]. Besides, the growth in test [7] is 111%.

On to `CC(=O)c1cc(C(=O)c2ccc3c(c2)Sc2ccccc2N3)c2c(C)cccn12`, for which the growth is 58.1% in test [1]; 18.2% in test [2]; 28.8% in test [3]; 24.5% in test [4]; 6.07% (active) in test [5]; 22.8% in test [6]. In test [7], the growth is 11.8%.

Consider `N#Cc1c(N)n(C2OC(CO)C(O)C2O)c2ncnc(N)c12` (centres undefined), for which the growth in test [1] was -46.2% (active); in test [8], -58.4% (active); in test [3], -33.3% (active); in test [4], -21.1% (active); in test [5], 4.76% (active); in test [6], -35.2% (active). Besides, the growth in test [7] is -3.95% (active).

For the molecule `Cc1cc(O)ccc1C1=NN(c2ccc(S(N)(=O)=O)cc2)C(=O)CC1`, the growth was 45.8% in test [1]; -21.1% (active) in test [8]; 16.2% in test [3]; 27.7% in test [4]; 23.3% in test [5]; 64% in test [6]. In test [7], the growth is 22.7%.

In the case of `O=C(O)Cn1ccc2ccccc21`, the growth in test [1] is 135%; in test [8] it was 108%; in test [3], 99.1%; in test [4], 96.4%; in test [5] it was 96.9%; in test [6], 104%. The growth in test [7] was 109%.

For the molecule `CCOc1c(C#N)c2c(N)ncnc2n1C1OC(CO)C(O)C1O` (centres undefined), the growth is 15.4% in test [1]; 18.1% in test [8]; 4.66% (active) in test [3]; -3.56% (active) in test [4]; 3.41% (active) in test [5]; 84.1% in test [6]. The growth in test [7] was 10.6%.

As to `Oc1ccc(-c2cnc(-c3ccccc3)[nH]2)c(O)c1`, the growth is 107% in test [1]; 110% in test [8]; 109% in test [3]; 83.3% in test [4]; 78.6% in test [5]; 117% in test [6]. Also, the growth in test [7] is 102%.

Take `COc1ccc(C2=Nn3c(nnc3-c3ccc(Cl)cc3N)SC2)cc1`: the growth in test [1] is 88.1%; in test [8] it was 91.4%; in test [3] it was 108%; in test [4] it was 89.8%; in test [5], 105%; in test [6], 120%. For the same molecule, the growth in test [7] was 110%.
